# Experimental data as given in ChEMBL document CHEMBL3433997, “St. Jude Leishmania screening dataset” (2016).
# Target: Glucose transporter (Leishmania mexicana) (UniProt O61059)
# Assay: ST_JUDE_LEISH: Cytotoxicity at 2uM final concentration against transgenic Leishmania Mexicana promastigotes LmGT2 that are glucose transport deficient and complemented with the L. Mexicana glucose transporter 2. Activity is measured by DNA content using SYBR green in vitro
# Format: functional
row,Compound,inhibition [%]
1,Clc1ccc(-c2nc3cc(-c4ccc5nc(-c6ccc(Cl)cc6)[nH]c5c4)ccc3[nH]2)cc1,8.04
2,CCOc1ncccc1CN1CCC(N2CCc3cc(NC(=O)c4ccco4)ccc32)C1 (stereo not given),1.65
3,CC(Oc1c(C2CCN(CCCCNC(=O)c3ccc(-c4ccc(Cl)cc4)cc3)CC2)ccc2c1CCCC2)C(N)=O (stereo not given),-0.27
4,COc1ccc(N2CCN(CCCCNCc3ccc(NC(=O)c4cc(Cl)cc(Cl)c4)cc3)CC2)c(OC)c1,1.31
5,C[C@H]1CN(Cc2cccc(-c3cc(CNC(=O)c4cccc(CC5CCN(C)CC5)c4)ccc3F)c2)CCN1C,-3.42
6,Cc1cc(Nc2ccc(OCc3ccccc3Cl)cc2)c2cc(Cl)ccc2n1,7.55
7,O=C(Nc1cccc(CN2CCCN(Cc3ncc[nH]3)CC2)c1)c1ccc(-c2ccccc2)cc1,2.54
8,COc1ccc(-c2nc(NC(=O)CSc3ccccc3)sc2C)cc1,6.37
9,CC(NCCc1cccc(Cl)c1)C(O)c1ccc(OCCCCCCOc2ccc(C(O)C(C)NCCc3cccc(Cl)c3)cc2)cc1 (stereo not given),24.4
10,COc1ccc2c(=O)c(I)c(C)[nH]c2c1,-3.12
11,COc1cc(F)c2nccc([C@@H](O)CN3CCC(NCc4ccc5c(n4)NC(=O)CS5)CC3)c2c1,-1.38
12,CC(C)C[C@H](NC(=O)[C@H](Cc1ccccc1)NC(=O)CCN1C(=O)COc2ccc(C(=O)O)cc21)C(=O)NC(CC1CCCCC1)C(O)CC(=O)NCCCn1ccnc1 (stereo not given in full),9.78
13,Fc1cccc(C=NNc2ccnc3cc(Cl)ccc23)c1,0.64
14,COCCn1c(C)nc2ccccc2c1=O,-0.79
15,CC(C)N(C(=O)CSc1nc2cc(Cl)ccc2c(=O)n1Cc1ccccc1)C(C)C,0.05
16,COc1ccc(CNC2CCN(C)CC2)cc1-c1ccc(S(=O)(=O)NCc2ccccc2)c(F)c1,-1.2
17,Cn1nc(-c2ccc(NC(=O)Nc3cc(C(F)(F)F)ccc3F)c(F)c2)c2cnc(NCCCN3CCOCC3)nc21,7.47
18,Cc1cccc(Nc2nc(N[C@@H]3CCCNC3)nc3cc[nH]c(=O)c23)c1,83.4
19,COc1ccc(C(=O)N2CCC(CN3CCOC(c4ccccc4)(c4ccccc4)C3)CC2)cc1,2.45
20,CCCCCCNC(=O)c1nn(CCN2CCC(N3CCCC3)CC2)cc1-c1ccc(Cl)c(Cl)c1,1.8
21,O=C(Nc1ccccc1Oc1ccccc1)NC1CCN(c2ccnc3cc(Cl)ccc23)C1 (stereo not given),3.25
22,CCN(CC)CCNc1nccc(N(C)c2ccc(NC(=O)Nc3cc(C(F)(F)F)ccc3F)cc2)n1,0.26
23,Cc1ccc2nc(C)n(C3CCN(C(=O)Cc4ccccc4C)CC3)c2c1,4.9
24,CCn1c(-c2nonc2N)nc2cnc(Oc3cccc(NC(=O)c4ccc(OCCN5CCCCC5)cc4)c3)cc21,13.7
25,c1ccc(CNc2nc(NCCN3CCCCC3)nc3ccccc23)cc1,4.27
